Assay results reported in PubChem BioAssay (NCI).
This is part of a sample that, as a whole, favours compounds with a hit. Of some 83,000 tested, about 20% had one in any assay.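 Activity criterion: percent growth below 10, measured after cells in 96-well plates were exposed to a single compound concentration for 48 hours.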 Unmarked numbers belong to inactive results. Active and inactive are the calls of the source.

Experiments:
Experiment in all cases: NCI-60 one-dose screen, 48 h (100 = growth as untreated, 0 = no growth, -100 = all killed)
Conditions in all cases: 10 µM unless noted
HCT-15 colon = test system: HCT-15 colon
HT29 colon = test system: HT29 colon
SNB-75 CNS = test system: SNB-75 CNS
SNB-19 CNS = test system: SNB-19 CNS
U251 CNS = test system: U251 CNS
PC-3 prostate = test system: PC-3 prostate
SK-MEL-5 melanoma = test system: SK-MEL-5 melanoma
UACC-62 melanoma = test system: UACC-62 melanoma
LOX IMVI melanoma = test system: LOX IMVI melanoma
SK-MEL-28 melanoma = test system: SK-MEL-28 melanoma
SK-MEL-2 melanoma = test system: SK-MEL-2 melanoma
EKVX NSCLC = test system: EKVX NSCLC
SN12C renal = test system: SN12C renal
UO-31 renal = test system: UO-31 renal
TK-10 renal = test system: TK-10 renal
ACHN renal = test system: ACHN renal
CAKI-1 renal = test system: CAKI-1 renal
A498 renal = test system: A498 renal
CCRF-CEM leukemia = test system: CCRF-CEM leukemia
MOLT-4 leukemia = test system: MOLT-4 leukemia

| Compound | growth (HCT-15 colon) | growth (HT29 colon) | growth (SNB-75 CNS) | growth (SNB-19 CNS) | growth (U251 CNS) | growth (PC-3 prostate) | growth (SK-MEL-5 melanoma) | growth (UACC-62 melanoma) | growth (LOX IMVI melanoma) | growth (SK-MEL-28 melanoma) | growth (SK-MEL-2 melanoma) | growth (EKVX NSCLC) | growth (SN12C renal) | growth (UO-31 renal) | growth (TK-10 renal) | growth (ACHN renal) | growth (CAKI-1 renal) | growth (A498 renal) | growth (CCRF-CEM leukemia) | growth (MOLT-4 leukemia) |
| --- | --- | --- | --- | --- | --- | --- | --- | --- | --- | --- | --- | --- | --- | --- | --- | --- | --- | --- | --- | --- |
| NS(=O)(=O)c1ccc(CCn2c(SCC(=O)N/N=C/c3cccnc3)nc3ccccc3c2=O)cc1 | 83% | 109% | 90.8% | 100% | 87.7% | 83.8% | 79.5% | 84.5% | 85% | 101% | 92% | 96% | 110% | 83.6% | 109% | 102% | 95.6% | 85.5% | 60.3% | 68.8% |
| C=CCCCCOc1cccc(/C=C2\N=C3SCCCN3C2=O)c1 | 90% | 90.1% | 91.1% | 99.9% | 92.7% | 95.3% | 99% | 87.6% | 88.7% | 108% | 91.3% | 95.9% | 89.8% | 76.6% | 99.4% | 99.2% | 92.6% | 82.9% | 121% | 96.9% |
| Nc1nc(NC2CC2)cc(-c2cccc(Cl)c2Cl)n1 | 25% | 13.6% | 39.2% | 59.1% | 39.1% | 64.6% | 46.5% | 36.1% | 40.7% | 68.7% | 14.3% | 71.9% | 59.6% | 71.7% | 87.3% | 75.1% | 58.5% | 47.7% | 62.3% | 28.4% |
| CCOC(OCC)c1cnc2nc(NC(C)=O)[nH]c(=O)c2n1 | 98.7% | 90.6% | 91.5% | 99.4% | 104% | 106% | 104% | 102% | 100% | 105% | 95.4% | 109% | 101% | 82.6% | 104% | 103% | 102% | 73% | 107% | 103% |
| CCC(=O)NC1=C(Cl)C(=O)C(NC(=O)CC)=C(Cl)C1=O | 101% | 106% | 107% | 115% | 92.8% | 91.4% | 96.3% | 102% | 66.6% | -1.93% (active) | 111% | 129% | 101% | 2.01% (active) | 50.5% | 21.2% | 103% | 130% | -42.7% (active) | -41.3% (active) |
| COc1ccc(/C(C)=N/NC(=O)CSc2nc3ccccc3c(=O)n2CCc2ccc(S(N)(=O)=O)cc2)cc1 | 65.3% | -10% (active) | -26.2% (active) | 35.4% | -32.9% (active) | -12.8% (active) | -26.3% (active) | 27.3% | 28.3% | 43.1% | 6.04% (active) | 87.3% | 27.7% | 32.4% | -39.8% (active) | 34.7% | 28.9% | 5.05% (active) | 33.9% | 43% |
| CCCNCCC(C)=O | 111% | 98.1% | 107% | 97.1% | 68.8% | 97.1% | 115% | 98% | 94.5% | 108% | 118% | 89.6% | 102% | 92.4% | 101% | 106% | 106% | 94.2% | 107% | 112% |
| COc1ccc2c(c1)OC1=C(C(=O)OC1)C2c1cc(OC)c2c(c1)OCCO2 (stereo not given) | 12.8% | 5.47% (active) | 30% | 38.8% | 20.5% | 25.6% | -17.7% (active) | 36.3% | 21.3% | 45.4% | 41.3% | 55.5% | 27.5% | 46.2% | 76.2% | 27.8% | 48.1% | -1.6% (active) | 15% | 20.8% |
| CCN1C(=O)/C(=C/N2N=C(c3ccc(Cl)cc3)CC2c2ccc(OC)cc2)SC1=S (stereo not given) | 87.8% | 79.8% | 82.8% | 92.9% | 81.9% | 78.6% | 99.4% | 70.8% | 84.5% | 103% | 84.4% | 93.6% | 86.2% | 71.1% | 102% | 94.1% | 91.6% | 64.4% | 100% | 73.4% |
| Cc1ccsc1C(=O)CC(=O)C(F)(F)C(F)(F)C(F)(F)F | 111% | 111% | 92.3% | 111% | 103% | 91.2% | 109% | 96.7% | 97.8% | 103% | 115% | 93% | 96.7% | 86.5% | 126% | 102% | 92% | 116% | 95.7% | 110% |
| C=C[C@H]1CCC/C=C/[C@@H]2C[C@H](O)C[C@H]2[C@H](O)/C=C/C(=O)O1 | 5.82% (active) | -51.5% (active) | 25.8% | 22.3% | 14.6% | 15.1% | -77.7% (active) | 5.56% (active) | -99.1% (active) | 7.46% (active) | -37.9% (active) | 3.38% (active) | 5.71% (active) | -11.2% (active) | -45.6% (active) | 5.96% (active) | -1.92% (active) | -48.7% (active) | 7.38% (active) | 0.424% (active) |
| Cc1cc(N)cc(C)c1-c1c(Br)cc(N)cc1Br | 32% | 9.08% (active) | 2.44% (active) | 37.4% | 22.2% | 23.2% | 21% | 48.9% | 16% | 44.5% | 26.6% | 51.8% | 47.9% | 36.1% | 22.3% | 56.2% | 35% | 27.9% | 8.42% (active) | 35.1% |
| O=C(CC(=O)C(F)(F)C(F)(F)C(F)(F)F)c1cc2ccccc2o1 | 108% | 103% | 92.2% | 107% | 97.5% | 91.1% | 106% | 104% | 92.4% | 105% | 106% | 100% | 103% | 87.5% | 108% | 110% | 94.8% | 125% | 102% | 102% |
| CC(=O)Oc1ccccc1C(=O)Nc1ncc([N+](=O)[O-])s1 | 32.3% | 44.9% | 46.4% | 41.7% | 39.2% | 10.1% | 22.8% | 1.31% (active) | 23.4% | 49.3% | -30.1% (active) | 34.7% | 15.4% | 16.2% | 19.4% | 55.8% | 10.7% | -40.2% (active) | 13.9% | -9.45% (active) |
| CC1=C(O)C(=O)CC1 | 108% | 101% | 97.9% | 101% | 100% | 80.9% | 99.5% | 110% | 99.7% | 100% | 118% | 96.2% | 97% | 94% | 111% | 111% | 90.9% | 83.7% | 115% | 108% |
| Clc1ccc(Cl)c(N=Cc2ccc3c(c2)OCO3)c1 | 106% | 110% | 103% | 107% | 104% | 107% | 106% | 103% | 95.2% | 116% | 109% | 98.8% | 105% | 86.6% | 107% | 114% | 94.6% | 91.6% | 106% | 106% |
